MITF inh: inhibitors of human MITF | inhibition, % at 2.6 µM | AlphaScreen MITF homodimerization, bead proximity signal | O75030 | hit rate 0.91% among 650,000; in the data active = inhibition above about 50%;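 note: 0% = vehicle wells with protein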
FBW7 activator: activators of human E3 ligase FBW7 | AlphaScreen FBW7–phospho-cyclin E peptide binding, activator screen | Q969H0 | hit rate 0.13% among 650,000 | AID 1259310 | normalized activity (activation), % at 26.1 µM; in the data active = normalized activity above about 1.9%;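 note: purified mutant Fbw7 with reduced substrate affinity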
Target sequence (Q969H0 whole entry, looked up): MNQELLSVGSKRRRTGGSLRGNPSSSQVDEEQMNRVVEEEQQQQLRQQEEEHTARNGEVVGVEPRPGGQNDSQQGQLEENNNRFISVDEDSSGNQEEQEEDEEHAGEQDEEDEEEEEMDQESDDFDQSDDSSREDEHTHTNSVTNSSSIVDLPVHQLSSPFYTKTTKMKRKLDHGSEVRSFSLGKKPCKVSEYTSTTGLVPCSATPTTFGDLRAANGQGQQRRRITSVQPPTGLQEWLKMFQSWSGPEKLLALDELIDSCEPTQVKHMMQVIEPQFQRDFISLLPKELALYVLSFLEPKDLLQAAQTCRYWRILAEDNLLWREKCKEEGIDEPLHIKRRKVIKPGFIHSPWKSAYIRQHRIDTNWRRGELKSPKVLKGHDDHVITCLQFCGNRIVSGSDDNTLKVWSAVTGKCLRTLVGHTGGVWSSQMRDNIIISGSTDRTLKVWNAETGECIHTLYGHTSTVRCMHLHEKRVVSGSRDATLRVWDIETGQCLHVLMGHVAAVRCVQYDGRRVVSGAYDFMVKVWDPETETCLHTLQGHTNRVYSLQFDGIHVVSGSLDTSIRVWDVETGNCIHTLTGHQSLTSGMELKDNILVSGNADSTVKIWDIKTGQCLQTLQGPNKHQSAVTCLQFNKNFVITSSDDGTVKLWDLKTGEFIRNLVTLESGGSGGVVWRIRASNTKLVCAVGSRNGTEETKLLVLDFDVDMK
GPR151 ag: human GPR151 activation | Q8TDV0 | PathHunter beta-arrestin GPR151 cells, luminescence | activation, % at 11.2 µM | hit rate 1% among 650,000; in the data active = activation above about 4.9%;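 note: 0% = median of compound wells and 100% = cells with positive control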
TEAD-YAP block: TEAD-YAP interaction inhibition. HEK-TIYL cells, TEAD-Gal4/YAP UAS-luciferase luminescence. inhibition, % at 9.12 µM. hit rate 1.4% among 640,000; in the data active = inhibition above about 32%;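 note: 0% = median of test compound wells and 100% = reference inhibitor wells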
An asterisk follows results filed as active. This is a sample that favours compounds with a hit; in the whole collection about 3.5% have one here.

SMILES	MITF inh	FBW7 activator	GPR151 ag	TEAD-YAP block
O=C(N/N=C/c1ccc(O)cc1O)c1cc2ccccc2cc1O	4	-1	-1	67*
CCCCCCC(=O)Nc1cc(OC)c(Cl)cc1OC	4	0	0	-4
CCCC(=O)N(c1ccc2oc(C)c(C(=O)OCC)c2c1)S(=O)(=O)c1ccc2ccccc2c1	8	0	-2	4
COc1ccc(CNC(=O)CCN2C(=O)c3cccnc3C2=O)cc1	-3	0	1	5
COc1ccc(-c2[nH]ncc2CNC(C)CCn2cccn2)cc1F (centres undefined)	10	0	0	-11
CC(=O)c1sc2nc(-c3ccc(Br)cc3)cn2c1C	-8	0	2	-65
CCOC(=O)C1=C(C)N=c2s/c(=C/c3ccc(-c4ccc(C(=O)OCC)cc4)o3)c(=O)n2C1c1ccc(N(C)C)cc1 (centres undefined)	3	0	0	-23
Cc1ccc(S(=O)(=O)CCN2CCN(Cc3ccccc3)CC2)cc1	11	0	0	11
Cc1ccc(-c2nc3ccccc3c(=O)[nH]2)cc1	-1	0	-4	20
[O-]/[N+](=C\c1ccc(F)cc1)c1ccccc1	-1	0	-1	6
O=S(=O)(c1ccc2oc3ccccc3c2c1)N1CCCc2ccccc21	-4	0	-1	59*
COc1cccc(-c2nc3sc4c(c3c(=O)n2Cc2ccccc2F)CCCC4)c1	6	0	-1	32*
CN1CCN(C(c2ccc(F)cc2)c2ccc3cccnc3c2O)CC1 (centres undefined)	33	0	0	84*
N#CC(C#N)=NNc1ccc(SC(F)F)cc1	6	0	1	74*
Cc1ccccc1CN1CCN2C(=O)[C@@H]3CCCN3C(=O)[C@H]2C1	17	1	-1	46*
Oc1ccc(CCNc2nc(Nc3nccc4ccccc34)nc3c2ncn3-c2ccsc2)cc1	10	0	1	66*
Cc1cnc(CNc2cc(-c3ccccc3F)nc(-c3ccccn3)n2)nc1	24	-1	2	33*
CC(=O)Oc1cccc2ccc(/C=C/c3cccc(F)c3)nc12	-7	0	-5	40*
COc1cc(-c2nc(Nc3ccc(C)cc3)c3ccccc3n2)cc(OC)c1OC	-12	0	2	55*
O=Cc1ccc(OCc2ccc3c(c2)OCO3)c(Cl)c1	5	0	-8	72*
C#CCOc1ccc(C2C3=C(CC(C)(C)CC3=O)N(CC)C3=C2C(=O)CC(C)(C)C3)cc1	0	0	1	-1
Cc1cnn(-c2cc(N/N=C/c3ccc(O)cc3O)ncn2)c1	36	-1	0	11
Cn1c(SCC(=O)NCc2cccs2)nnc1-c1cccs1	8	0	-1	10
c1cnc(Nc2nc(NCc3cccnc3)c3ncn(-c4ccsc4)c3n2)nc1	-4	0	0	7
CSc1ccc(C(Nc2ccccn2)c2ccc3cccnc3c2O)cc1 (centres undefined)	8	-1	0	78*
SMILES	MITF inh	FBW7 activator	GPR151 ag	TEAD-YAP block
COc1ccc2[nH]c(C)cc(=S)c2c1	7	0	1	42*
CC1CCCN(c2cc(NCCO)c3c4c(onc24)-c2ccccc2C3=O)C1 (centres undefined)	26	0	-2	34*
O=C(NCCc1ccc(O)cc1)c1cccc(Nc2ccc(N3CCOCC3)cc2)n1	2	0	0	57*
O=C(Nc1ncc(Cc2cccc(Cl)c2)s1)c1ccccc1[N+](=O)[O-]	-12	0	1	-4
O=C(N/N=C\c1c(O)ccc2ccccc12)c1ccccc1O	32	0	1	81*
c1ccc(OCCNc2ncnc3nc(-c4ccc(N5CCOCC5)nc4)[nH]c23)cc1	-3	11*	-1	-19
COc1ccccc1NC(=O)CCc1nc(-c2ccc(C(C)(C)C)cc2)no1	-1	0	-2	71*
Cc1cccc(Nc2cc(N3CCCCC3)c3noc4c3c2C(=O)c2ccccc2-4)c1	52*	0	0	11
O=C(O)c1ccc([C@@H]2Nc3c(F)cccc3[C@@H]3C=CC[C@@H]32)cc1	70*	-1	1	2
Cn1c(=O)oc2cc(S(=O)(=O)N3CCn4c3nc3ccccc34)ccc21	3	0	1	-11
O=C(COC(=O)c1cc[n+]([O-])cc1)Nc1cc(C(F)(F)F)ccc1Cl	-9	0	0	-15
CCOC(=O)c1c(NC(=O)/C=C/C(=O)O)sc2c1CCCCCC2	-12	0	-1	35*
CCOc1ccc(N(C(C)C(=O)Nc2ccc3ccccc3c2)S(C)(=O)=O)cc1 (centres undefined)	-4	0	1	-1
N#Cc1c(-c2ccccc2F)c(C#N)c2nc3ccccc3n2c1N	-15	0	0	42*
CCCNc1ccc2ncc(-c3ccc(O)cc3)n2n1	-27	0	-1	77*
CS(=O)(=O)N(CC(=O)N/N=C/c1cc(Cl)cc(Cl)c1O)c1ccccc1	8	0	1	58*
COc1ccc(C(=O)N2CCN(Cc3cc(OC)c(OC)c(OC)c3)CC2)cc1OC	32	0	0	-2
Oc1c(C(Nc2ccccn2)c2ccc(F)cc2)ccc2cccnc12 (centres undefined)	9	-2	0	70*
Cc1ccc(S(=O)(=O)N(CC(=O)NCc2cccnc2)Cc2ccc(Cl)c(Cl)c2)cc1	-17	0	0	1
Cc1ccc(/C=N/Nc2nncc(-c3ccccc3)n2)o1	-4	-1	-1	-42
CCN1/C(=C\C=C(/C)C=O)Sc2ccccc21	8	0	3	11
CCN(CC1CCCO1)C(=O)CCc1nnc(CCc2ccc(OC)cc2)o1 (centres undefined)	11	0	0	0
CC(C)(c1ccccc1)c1ccc(OCC(=O)NC2CCCC2)cc1	12	1.9*	0	-4
Cc1ccc(C2=NN=C(NC(=O)CSc3nnc(C)s3)SC2)cc1	13	0	-1	55*
O=C(c1ccc(I)cc1)N1CCCc2ccccc21	-4	0	1	14
O=C1NC(=S)S/C1=C/c1cc(Br)c(Br)o1	51*	-1	-1	-2
COC(=O)CSc1nc(-c2ccco2)cc(C(F)(F)F)c1C#N	0	2.0*	-1	11
O=C1CSC(=O)N1CNc1ccc(Br)cc1	-3	0	0	-2
CCOc1ccc(C(=O)Nc2ccccn2)cc1Br	-4	0	-3	-21
Fc1ccc(Cn2nnnc2C(c2ccc3ncccc3c2)N2CCCC2)cc1 (centres undefined)	-6	0	1	-7

Screens: PubChem, The Scripps Research Institute Molecular Screening Center
